Screening results: PubChem, National Center for Advancing Translational Sciences (NCATS)
Shown are actives, neighbours in structure and some others; about 6.4% of the full set was active somewhere.
RORgamma inh: blocks mouse ROR gamma transcriptional activity; P51450; Drosophila S2 Gal4-RORgamma UAS-luciferase reporter, 20 h; Potency, µM (titrated, usually from 53.6 µM), for the others: at the highest dose activity change, negative = inhibition, usual class: inhibitors; 310,000 tested, 5.4% active; also: nearly all actives have a fitted effect of over 60% in size
Target sequence (P51450 whole entry, looked up, the tested form may be a part): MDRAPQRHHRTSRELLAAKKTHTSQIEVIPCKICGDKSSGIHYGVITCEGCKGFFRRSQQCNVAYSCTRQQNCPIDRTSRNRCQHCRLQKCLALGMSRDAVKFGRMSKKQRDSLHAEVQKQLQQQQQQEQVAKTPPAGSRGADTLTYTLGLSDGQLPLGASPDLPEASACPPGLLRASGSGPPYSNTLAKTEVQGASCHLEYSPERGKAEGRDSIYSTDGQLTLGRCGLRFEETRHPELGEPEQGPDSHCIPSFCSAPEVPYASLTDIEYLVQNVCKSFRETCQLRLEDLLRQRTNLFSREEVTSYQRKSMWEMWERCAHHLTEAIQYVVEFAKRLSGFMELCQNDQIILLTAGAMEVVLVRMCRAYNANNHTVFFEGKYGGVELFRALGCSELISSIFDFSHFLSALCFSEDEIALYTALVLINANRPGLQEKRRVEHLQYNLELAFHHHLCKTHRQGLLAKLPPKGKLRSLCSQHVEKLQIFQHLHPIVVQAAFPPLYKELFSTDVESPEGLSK
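Schneider cells (Drosophila), stable Gal4 DBD–ROR gamma + UAS-luc; 1 hr cmpd preincubation; Cu2+ induction 700 uM final; 20 hr ambient; luminescence.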
VP16 counter: Gal4-VP16 reporter inhibition counter-screen; 310,000 tested, 3.5% active; Potency, µM (highest dose often 53.6 µM), without a hit: at the top dose activity, negative = inhibition, usual class: inhibitors; Drosophila S2 Gal4-VP16 UAS-luciferase, luminescence, 20 h;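 also: Gal4-VP16 expression switched on by copper sulfate through the metallothionein promoter; nearly all actives have a fitted effect of over 50% in size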
Luc counter: Kinase-Glo luciferase inhibition (counter-screen); Q27757; Kinase-Glo luciferase, ATP luminescence, 8 min; Potency, µM (series often up to 38.3 µM), for the others: top-dose activity change, negative = inhibition, most hits filed as inhibitors; 200,000 tested, 0.28% active; also: nearly all actives have a fitted effect of over 60% in size
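Luminescence was the read-out, taken after 8-minute incubation at ambient temperature. Luciferase turned over luciferin with 10 uM ATP in imidazole pH 7.2 buffer containing KCl, MgCl2, Tween 20 and BSA.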
An asterisk follows results filed as active; ? = inconclusive; nt = not tested or not shown; [ ] = another dose, or the depositor's remark. Calls follow the shape of the dose curve; as a rule, active = well fitted curve in the direction sought with a large enough effect; inconclusive = small, poorly fitted or top-dose-only effect, or another doubt; inactive = no such curve, though single readings can be large; an effect the other way counts as inactive or inconclusive. % is scaled to controls: 0 for no effect and ±100 for the full control effect; potency is read from the fitted curve at half-maximal effect.

SMILES	RORgamma inh	VP16 counter	Luc counter
OCCN(Cc1ccccc1)C(=S)NC1CCCCC1	?	-2%	1%
COc1ccccc1/C=N/Nc1nccnc1Cl	?	10%	?
O=C(NCCCc1ccccc1)Nc1ccccc1	30%	4%	-2%
Cc1onc(-c2ccccc2Cl)c1C(=O)NC(=S)Nc1ccccc1F	5µM*	?	1%
CCN(CC)S(=O)(=O)c1ccc(C)c(NC(=S)N2CCN(c3ccccn3)CC2)c1	14%	9%	nt
CC(C)(C)c1ccc(S(=O)(=O)N2CCN(c3ccccn3)CC2)cc1	3%	-2%	nt
O=[N+]([O-])c1cc(S(=O)(=O)NCCN2CCOCC2)ccc1Sc1nnnn1-c1ccccc1	11µM*	20µM*	-1%
COc1ccc(N(C)S(=O)(=O)c2cccc(C(=O)NC3=NCCS3)c2)cc1	6.3µM*	?	-2%
CCOc1ccc(N(CC(=O)Nc2ccc(C)c(Cl)c2)S(C)(=O)=O)cc1	31%	3%	nt
COc1ccc(-c2ccc(C3C4C=CCCC4(C)C(=O)N3Cc3ccccc3)c(F)c2)cc1 (stereo not drawn)	2%	?	nt
CCOc1ccc(-c2c(C(=O)N/N=C/c3ccsc3)nnn2-c2nonc2N)cc1	-34%	?	nt
Cc1ccc(N=Nc2c(C)[nH]n(-c3ccccc3)c2=O)cc1Br	-1%	?	nt
C/C(=N\NC(=S)NCc1ccccc1)c1ccc(C(C)(C)C)cc1	1µM*	1.4µM*	0%
O=C(C1CCC(CNc2c(N3CCCCC3)c(=O)c2=O)CC1)N1CCN(c2ccccn2)CC1 (stereo not drawn)	6%	-1%	nt
COC(=O)c1cccc(NC(=O)c2cccnc2)c1	-16%	12%	-3%
Cc1cc(C(=O)CN2CCC(C)CC2)c(C)n1-c1ccc(F)cc1	10µM*	?	3%
COc1ccc(-c2cn(-c3ccccc3)c(=S)[nH]2)cc1OC	5.6µM*	11µM*	nt
CCn1c(=O)c(C(=O)NNS(=O)(=O)c2ccc(Br)cc2)c(O)c2ccccc21	-7%	1%	1%
S=c1[nH]nc(COc2ccc(Cl)cc2)n1Cc1ccco1	3.2µM*	?	1%
S=c1[nH]nc(COc2ccccc2)n1C1CCCCC1	1.8µM*	4µM*	3%
O=c1[nH]c(/C=C/c2ccccc2Cl)nc2ccccc12	-4%	15%	nt
Cn1ccnc1SCc1ccc([N+](=O)[O-])cc1	-27%	2%	-1%
O=[N+]([O-])c1ccccc1/C=N\Nc1nccs1	-32%	-14%	nt
CCOC(=O)c1c(NC(=S)NNS(=O)(=O)c2ccc(Br)cc2)sc2c1CCCCC2	16%	6%	nt
CCc1ccc(Nc2nnc(SCC(=O)Nc3sccc3C(N)=O)s2)cc1	-18%	-13%	1%
SMILES	RORgamma inh	VP16 counter	Luc counter
COC(=O)CCCC(=O)N1CCCC(C(=O)c2ccc(OC)cc2C)C1 (stereo not drawn)	18%	-22%	1%
O=[N+]([O-])c1cccc2c(S(=O)(=O)N3CCOCC3)cccc12	-14%	-15%	nt
Cc1ccc2c(c1[N+](=O)[O-])C(=O)c1ccccc1C2=O	0%	?	nt
CCN(CC)c1ccc(/C=N/NC(=O)Cc2cccs2)cc1	7%	-5%	0%
O=C(NC1CCCCNC1=O)c1ccco1 (stereo not drawn)	16%	2%	nt
C[C@@H](C(=O)Nc1ccc2ccccc2c1)[C@@H]1C[C@@]1(C)[C@@H](NC(=O)Oc1ccc(F)cc1)c1ccccc1	-29%	-5%	-4%
COc1ccc(-c2cc(=O)c3ccccc3o2)cc1OC	-27%	0%	-7%
CC(/C=C/C=C/c1ccccc1)=N\NC(=O)c1cccnc1	2.8µM*	3.2µM*	2%
OC(c1cc(-c2ccc(C(F)(F)F)cc2)nc(C(F)(F)F)c1)C1CCCCN1 (stereo not drawn)	?	22µM*	nt
CCn1c(SC(C)C)nnc1-c1cc(-c2ccccc2)sc1N	6.3µM*	7.1µM*	0%
Clc1ccc(CNCCC2=CCCCC2)cc1	-5%	-1%	13%
Cc1c(C(=O)c2no[n+]([O-])c2C(=O)c2cnn(C)c2C)cnn1C	10µM*	8.9µM*	-1%
O=C(NC(=S)N1CCN(CCO)CC1)C12CC3CC(CC(C3)C1)C2	5%	-4%	0%
CN(C)S(=O)(=O)c1ccc(C(=O)Nc2cc3c(cc2C(=O)O)OCCCO3)cc1	1%	4%	nt
Cc1ccccc1NC(=O)C(=Cc1ccc(C(=O)O)cc1)C(=O)Nc1ccccc1C	7.9µM*	?	4%
CCCOc1cccc(C(=O)NC(=S)Nc2cccc(NC(=O)c3ccccc3Cl)c2)c1	?	?	7%
COc1ccc(-c2n[nH]c(=S)n2-c2ccc(Br)cc2)cc1OC	20µM*	?	nt
CCc1ccc(NC(=O)C(C)n2nc(C)c([N+](=O)[O-])c2C)cc1 (stereo not drawn)	4%	-16%	5%
Cn1c(C2=C(O)CN(c3ccccc3)C2=N)nc2ccccc21	-2%	26%	-2%
O=C(CN1C(=O)COc2ccc(S(=O)(=O)N3CCOCC3)cc21)NCc1ccccn1	7%	-3%	nt
COCCN(CCOC)S(=O)(=O)c1ccc(C(=O)Nc2nnc(C3CC3)o2)cc1	4.5µM*	3.5µM*	2%
CS(=O)(=O)Nc1ccccc1C(=O)NCCSc1ccc(Cl)cc1	331%	10%	nt
CCC(CC)C(=O)Nc1cc(C)cc(C)c1	0%	4%	1%
CCc1ccc(C(=O)/C=C/c2cnn(C)c2C)s1	5.6µM*	8.9µM*	-6%
CCCn1c(=O)c(C(=O)NCCc2ccc(Cl)cc2)c(O)c2ccccc21	14µM*	?	nt
SMILES	RORgamma inh	VP16 counter	Luc counter
CNNC(=S)Nc1cccc(C(F)(F)F)c1	-32%	27%	nt
S=C1NC2=C(CCCC2)C2(CCCCC2)N1	2µM*	1.8µM*	3%
Cc1ccc(NC(=O)COC(=O)C2CC(=O)N(Cc3ccccc3)C2)cc1F (stereo not drawn)	6%	6%	-1%
Cc1ccc(C(=O)O/N=C(\N)c2ccccc2)c(Cl)c1	4.5µM*	8.9µM*	nt
O=C(NC1CCCCC1)N1CCN(c2ccccc2Cl)CC1	1%	0%	nt
CSc1nnc(NC(=O)c2ccc3c(c2)OCO3)s1	2.5µM*	4.5µM*	nt
N#Cc1c(/N=C/c2ccc(Br)s2)sc2c1CCC2	19%	-9%	0%
O=C(NCCc1ccccc1)c1cccc(Br)n1	21%	12%	0%[39.9 µM]
S=C(NC1CCCCCC1)NC1CCCC1	1.6µM*	10µM*	0%
CCNC(=S)N/N=C/c1ccc(C(=O)O)cc1	33%	-12%	?
